# According to PubChem BioAssay:
# The source made the active and inactive calls.
# Legend:
# [1] = optical density shifts of acrAB sulA E. coli – strain DRC41, OD650, 48 h, E. coli filamentation inducer project, primary screen (AID 1152); conditions: higher = more signal, called active from +8 up or from −8 down;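 also: E. coli MC1000 strain DRC41 lacking acrAB efflux pump and sulA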
# [2] = probe aLefty1 binding on compound microarray – biochemical, small-molecule microarray, 635/667 nm fluorescence, primary screen (AID 1153); conditions: higher = more signal;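 also: score merges spot fluorescence with signal-to-noise ratio from the scanned slide images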
# [3] = plasmodial surface anion channel blockers, osmotic lysis – cell-based, P. falciparum Indochina, OD700, 1 h, primary screen (AID 1154); conditions: P. falciparum Indochina infected RBC osmotic lysis, higher = more signal, called active from +8 up or from −8 down
# [4] = plasmodial surface anion channel blockers, osmotic lysis – cell-based, P. falciparum Indochina, OD700, 2 h, primary screen (AID 1155);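 also: lysis reports solute entry through the parasite surface anion channel PSAC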; conditions: P. falciparum Indochina infected erythrocytes, higher = more signal, called active from +8 up or from −8 down
# [5] = changes in parasitized red cell lysis, either direction – P. falciparum Indochina, OD700, 3 h, PSAC antagonist project, primary screen (AID 1156); conditions: P. falciparum-infected erythrocytes, osmotic lysis, higher = more signal, called active from +8 up or from −8 down
# [6] = plasmodial surface anion channel blockers, osmotic lysis – cell-based, P. falciparum Indochina, OD700, 18 h, primary screen (AID 1157); conditions: P. falciparum Indochina infected erythrocytes, osmotic lysis OD700, 18 h; higher = more signal, called active from +8 up or from −8 down
# [7] = S6 kinase pathway phospho-S6 level changes – cell-based, A549, cytoblot, luminescence, serum-stimulated, primary screen (AID 1158); conditions: 5 h, higher = more signal;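 also: serum-stimulated A549 lung adenocarcinoma cells; signal is phosphorylated S6 detected by cytoblot immunostaining with HRP secondary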
# [8] = target: NADPH oxidase 2 (Homo sapiens) (UniProt P04839); assay: compounds shifting NOX2 Amplex Red fluorescence – cell-based, HEK293-NOX2, PMA-stimulated, NOX inhibitor project, primary screen (AID 1159); conditions: 45 min, higher = more signal, called active from +8 up or from −8 down; also: test concentration not given here
# Sequence of NADPH oxidase 2 (Homo sapiens) (P04839 whole entry, looked up): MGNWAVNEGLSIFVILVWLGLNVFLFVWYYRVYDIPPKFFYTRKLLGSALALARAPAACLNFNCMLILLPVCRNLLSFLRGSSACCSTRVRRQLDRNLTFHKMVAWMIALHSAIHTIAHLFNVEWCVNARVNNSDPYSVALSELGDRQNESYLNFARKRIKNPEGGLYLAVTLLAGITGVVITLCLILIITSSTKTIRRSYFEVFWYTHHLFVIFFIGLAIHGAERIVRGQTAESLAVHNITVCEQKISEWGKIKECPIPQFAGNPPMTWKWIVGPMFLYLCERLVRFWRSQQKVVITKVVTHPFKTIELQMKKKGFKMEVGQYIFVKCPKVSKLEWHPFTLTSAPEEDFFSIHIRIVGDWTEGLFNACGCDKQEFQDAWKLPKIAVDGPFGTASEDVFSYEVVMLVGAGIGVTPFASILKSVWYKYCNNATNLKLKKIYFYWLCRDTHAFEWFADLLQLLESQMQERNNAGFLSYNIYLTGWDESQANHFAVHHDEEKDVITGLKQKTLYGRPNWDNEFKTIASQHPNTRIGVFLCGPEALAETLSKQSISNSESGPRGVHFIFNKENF
# [9] = target: NADPH oxidase 4 (Homo sapiens) (UniProt Q9NPH5); assay: compounds shifting NOX4 Amplex Red fluorescence – cell-based, HEK293-NOX4, tetracycline-induced, NOX inhibitor project, primary screen (AID 1160); conditions: HEK293-NOX4, Amplex Red H2O2 fluorescence, 45 min; higher = more signal, called active from +8 up or from −8 down
# Sequence of NADPH oxidase 4 (Homo sapiens) (Q9NPH5 whole entry, looked up): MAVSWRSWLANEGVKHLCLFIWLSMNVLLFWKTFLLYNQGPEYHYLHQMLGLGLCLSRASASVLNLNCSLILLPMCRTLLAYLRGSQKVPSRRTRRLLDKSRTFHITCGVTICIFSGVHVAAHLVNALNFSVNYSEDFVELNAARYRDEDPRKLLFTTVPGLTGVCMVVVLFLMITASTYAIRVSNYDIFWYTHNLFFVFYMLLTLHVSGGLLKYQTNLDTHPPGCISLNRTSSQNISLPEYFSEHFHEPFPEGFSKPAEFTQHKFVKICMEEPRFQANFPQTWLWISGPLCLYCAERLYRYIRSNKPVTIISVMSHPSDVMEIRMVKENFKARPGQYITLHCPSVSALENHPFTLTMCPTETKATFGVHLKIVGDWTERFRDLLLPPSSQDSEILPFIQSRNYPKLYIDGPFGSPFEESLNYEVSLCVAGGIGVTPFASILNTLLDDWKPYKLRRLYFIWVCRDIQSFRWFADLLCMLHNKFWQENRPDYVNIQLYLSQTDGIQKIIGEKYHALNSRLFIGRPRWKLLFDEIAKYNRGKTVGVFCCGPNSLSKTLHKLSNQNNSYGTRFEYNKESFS
# [10] = target: NADPH oxidase 5 (Homo sapiens) (UniProt Q96PH1); assay: compounds shifting NOX5 Amplex Red fluorescence – cell-based, HEK293-NOX5, NOX inhibitor project, primary screen (AID 1161); conditions: HEK293-NOX5, ionomycin, 45 min, higher = more signal
# Sequence of NADPH oxidase 5 (Homo sapiens) (Q96PH1 whole entry, looked up): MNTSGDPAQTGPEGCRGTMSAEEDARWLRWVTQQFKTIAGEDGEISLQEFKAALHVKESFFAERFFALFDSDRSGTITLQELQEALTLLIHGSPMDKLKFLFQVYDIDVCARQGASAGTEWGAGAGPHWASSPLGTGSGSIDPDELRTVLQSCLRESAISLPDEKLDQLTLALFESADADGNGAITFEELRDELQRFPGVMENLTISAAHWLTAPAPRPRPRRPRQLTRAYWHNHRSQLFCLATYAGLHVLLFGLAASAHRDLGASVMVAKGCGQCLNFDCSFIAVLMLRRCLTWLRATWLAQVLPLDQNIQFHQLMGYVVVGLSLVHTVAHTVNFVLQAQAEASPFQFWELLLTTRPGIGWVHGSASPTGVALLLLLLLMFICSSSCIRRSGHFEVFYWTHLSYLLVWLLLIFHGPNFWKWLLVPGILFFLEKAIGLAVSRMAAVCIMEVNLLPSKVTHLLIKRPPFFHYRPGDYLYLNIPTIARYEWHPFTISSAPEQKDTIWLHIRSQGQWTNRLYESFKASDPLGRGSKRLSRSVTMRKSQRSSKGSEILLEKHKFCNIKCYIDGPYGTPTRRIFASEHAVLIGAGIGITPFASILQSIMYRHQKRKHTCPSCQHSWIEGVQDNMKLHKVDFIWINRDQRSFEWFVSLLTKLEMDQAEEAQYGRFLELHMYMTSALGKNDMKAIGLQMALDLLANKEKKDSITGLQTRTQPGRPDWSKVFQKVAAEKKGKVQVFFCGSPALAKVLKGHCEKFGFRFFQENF
# [11] = compound effects on lung adenocarcinoma cell viability – A549, calcein-AM fluorescence, 48 h, basal, profiling panel (AID 1162); conditions: higher = more signal; also: test concentration not given here
# [12] = compound effects on differentiated 3T3-L1 adipocyte viability – cell-based, 3T3-L1 adipocytes, calcein-AM fluorescence, 48 h, basal, profiling panel (AID 1163); conditions: 3T3-L1 adipocytes viability, higher = more signal; also: test concentration not given here
# [13] = compound effects on hepatocellular carcinoma cell viability – HepG2, calcein-AM fluorescence, 48 h, basal, profiling panel (AID 1164); conditions: higher = more signal; also: test concentration not given here
# [14] = compound effects on multiple myeloma cell viability – MM1S, calcein-AM fluorescence, 48 h, basal, profiling panel (AID 1165); conditions: higher = more signal; also: test concentration not given here
# [15] = calcein-AM signal in unstimulated myeloma cells – cell-based, calcein-AM fluorescence, 48 h, PK04 Diversity Set, profiling panel (AID 1166); conditions: RPMI8226 myeloma viability, higher = more signal;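 also: cells grown under basal conditions without added stimulus; test concentration not given here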
# [16] = JC-1 mitochondrial signal, unstimulated HepG2 cells – cell-based, JC-1 fluorescence, 24 h, 100 nL compound, profiling panel (AID 1167); conditions: HepG2 mitochondrial potential, higher = more signal; also: test concentration not given here
# [17] = JC-1 mitochondrial signal, unstimulated adipocytes – cell-based, JC-1 fluorescence, 3T3-L1 adipocytes, 24 h, 100 nL compound, profiling panel (AID 1168); conditions: JC-1 mitochondrial fluorescence, higher = more signal, called active from +8 up or from −8 down; also: test concentration not given here
# [18] = JC-1 mitochondrial signal, unstimulated myeloma cells – cell-based, JC-1 fluorescence, RPMI8226, 24 h, 100 nL compound, profiling panel (AID 1169); conditions: JC-1 mitochondrial potential fluorescence, higher = more signal; also: test concentration not given here
# [19] = JC-1 mitochondrial signal, unstimulated MM1S myeloma – cell-based, JC-1 fluorescence, 24 h, 100 nL compound, profiling panel (AID 1170); conditions: MM1S mitochondrial potential, higher = more signal; also: test concentration not given here
# [20] = resazurin metabolic signal in A549 cells – cell-based, resazurin fluorescence, 24 h, PK04 Diversity Set, profiling panel (AID 1171); conditions: A549 viability, higher = more signal, called active from +8 up or from −8 down; also: test concentration not given here
SMILES,z-score [1],composite z-score [2],z-score [3],z-score [4],z-score [5],z-score [6],z-score [7],z-score [8],z-score [9],z-score [10],z-score [11],z-score [12],z-score [13],z-score [14],z-score [15],z-score [16],z-score [17],z-score [18],z-score [19],z-score [20]
CC(=O)N1Cc2ccccc2C[C@]2(N=C(c3ccc(OCCCO)cc3)O[C@@H]2c2ccccc2)C1=O,1.23 (inactive),-0.0536,26 (active),16.1 (active),1.17 (inactive),3.32 (inactive),0.463,-1.31 (inactive),0.13 (inactive),-1.9,-1.07,0.749,-0.351,-2.28,-3.5,0.462,-0.202 (inactive),-0.954,-0.637,-2.76 (inactive)
CN(C)C(=O)[C@]1(CCC(=O)OC(C)(C)C)N=C(c2ccc(OCCCO)cc2)O[C@@H]1c1ccccc1,0.94 (inactive),0.217,22.5 (active),6.32 (inactive),-0.0962 (inactive),0.84 (inactive),-0.408,1.24 (inactive),0.419 (inactive),-0.229,1.13,-0.0645,0.41,0.387,-0.014,0.101,0.756 (inactive),-0.368,0.211,0.534 (inactive)
CCCC=C(CCC)[C@@H](NP(=O)(c1ccccc1)c1ccccc1)c1ccc(C(F)(F)F)cc1,-1.5 (inactive),-0.485,-0.56 (inactive),-0.647 (inactive),-0.309 (inactive),-1.24 (inactive),0.828,0.147 (inactive),1.46 (inactive),1.81,-0.779,-0.531,-0.365,0.463,0.218,-0.497,-1.53 (inactive),0.72,-0.379,0.472 (inactive)
C=CCN1C(=O)[C@@]2(CCC(=O)OC(C)(C)C)N=C(c3ccc(OCCCO)cc3)O[C@H]2c2ccccc21,0.46 (inactive),0.466,36.7 (active),36.3 (active),3.79 (inactive),13.2 (active),0.0444,-2.82 (inactive),0.413 (inactive),-0.917,-1.22,0.28,-2.35,-3.59,-3.97,-1.62,2.8 (inactive),-1.19,-2.57,-1.66 (inactive)
COc1cc(OC)c(C(O)C2C=CC3C(=O)N(c4ccccc4)C(=O)C3N2Nc2ccc(C#N)cc2)cc1Br (stereo not given),-0.652 (inactive),0.843,25 (active),11.4 (active),1.39 (inactive),1.76 (inactive),-0.962,-1.41 (inactive),-5.35 (inactive),-2.08,0.423,-0.693,-0.268,-0.475,-0.241,-1.66,-0.403 (inactive),-0.129,-0.00738,-0.578 (inactive)
Cc1ccc(F)cc1S(=O)(=O)N[C@@H]1CCN(Cc2ccc(OC(C)C)cc2)C1,-19.2 (active),-0.186,2.14 (inactive),0.45 (inactive),-0.11 (inactive),0.673 (inactive),-0.157,-0.681 (inactive),-0.987 (inactive),-1.62,0.0197,-0.382,-0.867,-2.58,-0.974,-1.41,0.0582 (inactive),0.0721,-1.87,-0.26 (inactive)
O=C1C[C@@](C(=O)NCC(F)(F)F)(c2ccc([N+](=O)[O-])cc2)[C@@H](c2ccc(CO)cc2)N1C1CCCCC1,-0.0786 (inactive),0.517,1.18 (inactive),-0.105 (inactive),1.29 (inactive),-0.0879 (inactive),-0.429,0.166 (inactive),0.24 (inactive),0.104,-0.113,-1.03,0.268,-1.34,0.258,0.0995,-1.12 (inactive),0.685,0.0421,0.423 (inactive)
NCCCCCNC(=O)[C@@H]1C[C@@H]2C(=O)N[C@@H](CCCCN)C(=O)N2[C@@H]1c1cccc(OCCO)c1,1.17 (inactive),-0.432,0.539 (inactive),0.0681 (inactive),1.24 (inactive),0.0802 (inactive),-0.157,0.141 (inactive),0.557 (inactive),0.582,0.338,0.337,0.68,0.89,0.269,0.0184,1.37 (inactive),-0.698,-0.362,0.714 (inactive)
O=C1NC(=O)C2C1C=CC(C(O)c1ccc3c(c1)OCO3)N2Nc1ccccn1 (stereo not given),-0.0438 (inactive),-0.112,-0.113 (inactive),-0.665 (inactive),-0.752 (inactive),-0.839 (inactive),0.883,-1.27 (inactive),-3 (inactive),-1.73,0.732,-1.11,0.641,0.0178,-0.12,-0.465,-0.0272 (inactive),0.115,-0.263,-1.67 (inactive)
